We go through two sequences from PMC7862700, “An all-to-all approach to the identification of sequence-specific readers for epigenetic DNA modifications on cytosine”.

What all share (assay): DAPPL (digital affinity profiling via proximity ligation, sequencing); 10 mM Tris-HCl pH 7.5, 50 mM NaCl, 1 mM DTT, 4% glycerol, room temperature, 30 min; GST-TFs on glutathione beads, 16-mer random dsDNA library, 0.1% formaldehyde crosslink after washing; high values mean tight binding
What all share (conditions): protein: recombinant; tags: N-terminal GST; dsDNA, one strand shown

One test deals with T1, FLI1 (Homo sapiens, UniProt Q01543 1-452).
T1 sequence: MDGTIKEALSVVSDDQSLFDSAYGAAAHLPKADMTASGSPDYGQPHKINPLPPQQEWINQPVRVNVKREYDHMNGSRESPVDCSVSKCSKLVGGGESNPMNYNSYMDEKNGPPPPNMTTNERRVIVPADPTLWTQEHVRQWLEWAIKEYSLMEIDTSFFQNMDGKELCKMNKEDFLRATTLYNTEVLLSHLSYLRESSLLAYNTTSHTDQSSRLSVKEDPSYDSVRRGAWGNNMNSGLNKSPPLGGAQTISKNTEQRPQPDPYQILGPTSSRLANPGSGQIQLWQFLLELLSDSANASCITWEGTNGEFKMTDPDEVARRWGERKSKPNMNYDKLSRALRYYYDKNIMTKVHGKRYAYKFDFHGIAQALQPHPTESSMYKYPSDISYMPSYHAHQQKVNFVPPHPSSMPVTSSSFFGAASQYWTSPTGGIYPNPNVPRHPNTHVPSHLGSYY
In short, it runs like this:
(§1)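 Beads coated with glutathione captured GST-fused human transcription factors that had been expressed in yeast, and the factors were then given DNA barcodes and pooled with a tag-only sample. The pools were incubated with 200 nmole of a random double-stranded 16-mer DNA library in Tris/NaCl/DTT/glycerol buffer for 30 min at room temperature, washed, crosslinked with 0.1% formaldehyde and proximity-ligated with BsaI/T4 ligase at 37 °C for 1 h. PCR amplification and Illumina NextSeq500 sequencing came last. Binding signal is each hexamer's read frequency for a factor divided by its frequency for the tag-only sample.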

For the next test, the target named is T2, ELK1 (Homo sapiens, UniProt P19419 1-428).
T2 sequence: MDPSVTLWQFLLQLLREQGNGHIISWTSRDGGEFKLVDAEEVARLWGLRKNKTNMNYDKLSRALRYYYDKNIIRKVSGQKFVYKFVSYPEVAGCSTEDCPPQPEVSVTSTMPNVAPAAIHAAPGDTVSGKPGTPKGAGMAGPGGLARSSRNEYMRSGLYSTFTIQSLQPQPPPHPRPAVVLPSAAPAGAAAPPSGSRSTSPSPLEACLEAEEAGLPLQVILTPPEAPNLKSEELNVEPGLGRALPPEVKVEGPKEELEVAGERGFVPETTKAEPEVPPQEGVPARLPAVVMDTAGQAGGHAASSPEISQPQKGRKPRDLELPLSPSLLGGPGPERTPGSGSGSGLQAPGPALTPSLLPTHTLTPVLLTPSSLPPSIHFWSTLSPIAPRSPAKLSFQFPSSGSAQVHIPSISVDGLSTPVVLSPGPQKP
In short, it runs like this: as §1

In a further test the target is ELF1 (Homo sapiens, UniProt P32519 1-619). The method in brief:
as §1

A further test has as its target T3, EHF (Homo sapiens, UniProt Q9NZC4 1-300).
T3 sequence: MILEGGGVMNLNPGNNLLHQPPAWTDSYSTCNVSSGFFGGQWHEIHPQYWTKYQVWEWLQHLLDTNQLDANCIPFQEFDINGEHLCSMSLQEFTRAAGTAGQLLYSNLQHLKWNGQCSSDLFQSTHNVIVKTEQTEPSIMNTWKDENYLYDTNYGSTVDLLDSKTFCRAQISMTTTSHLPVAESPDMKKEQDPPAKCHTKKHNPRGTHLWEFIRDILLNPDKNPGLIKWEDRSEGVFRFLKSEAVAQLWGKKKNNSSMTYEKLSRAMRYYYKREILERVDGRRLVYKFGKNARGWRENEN
In short, it runs like this: as §1

The next test concerns the target SPIB (Homo sapiens, UniProt Q01892 1-262). In short, it runs like this:
as §1

The target of another test is T4, FEV (Homo sapiens, UniProt Q99581 1-238).
T4 sequence: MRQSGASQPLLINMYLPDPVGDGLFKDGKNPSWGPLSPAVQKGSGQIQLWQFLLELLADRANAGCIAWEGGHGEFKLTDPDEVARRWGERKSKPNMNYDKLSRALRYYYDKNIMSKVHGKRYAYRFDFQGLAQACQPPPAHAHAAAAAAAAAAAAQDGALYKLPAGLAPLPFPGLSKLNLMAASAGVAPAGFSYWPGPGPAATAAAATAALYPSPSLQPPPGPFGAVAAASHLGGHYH
The method in brief:
as §1

The next test concerns the target ETV5 (Homo sapiens, UniProt P41161 1-510). The method in brief: as §1
The target in another test is T5, SPIC (Homo sapiens, UniProt Q8N5J4 1-248).
T5 sequence: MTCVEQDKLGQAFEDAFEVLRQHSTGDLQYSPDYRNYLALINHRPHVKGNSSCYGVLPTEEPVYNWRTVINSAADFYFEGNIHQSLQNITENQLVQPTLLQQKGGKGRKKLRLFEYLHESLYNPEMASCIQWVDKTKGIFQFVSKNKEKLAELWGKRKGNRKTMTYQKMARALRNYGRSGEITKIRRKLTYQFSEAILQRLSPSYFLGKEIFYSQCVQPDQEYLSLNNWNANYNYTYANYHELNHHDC
In short, it runs like this:
as §1

In the next test the target is ELF4 (Homo sapiens, UniProt Q99607 1-663). In short, it runs like this: as §1
The target in another test is T6, ELK4 (Homo sapiens, UniProt P28324-2 1-405).
T6 sequence: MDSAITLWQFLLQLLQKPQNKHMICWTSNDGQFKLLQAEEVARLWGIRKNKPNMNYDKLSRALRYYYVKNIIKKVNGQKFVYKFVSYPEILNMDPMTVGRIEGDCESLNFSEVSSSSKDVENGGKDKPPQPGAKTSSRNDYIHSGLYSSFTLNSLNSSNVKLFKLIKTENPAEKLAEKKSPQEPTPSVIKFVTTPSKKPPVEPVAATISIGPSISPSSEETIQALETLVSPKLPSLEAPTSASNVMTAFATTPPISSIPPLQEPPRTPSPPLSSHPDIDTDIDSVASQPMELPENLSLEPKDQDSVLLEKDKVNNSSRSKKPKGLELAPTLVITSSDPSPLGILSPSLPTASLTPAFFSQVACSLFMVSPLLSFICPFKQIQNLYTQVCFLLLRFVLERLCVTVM
In short, it runs like this:
as §1

For another test, the target named is T7, ETV2 (Homo sapiens, UniProt O00321 1-342).
T7 sequence: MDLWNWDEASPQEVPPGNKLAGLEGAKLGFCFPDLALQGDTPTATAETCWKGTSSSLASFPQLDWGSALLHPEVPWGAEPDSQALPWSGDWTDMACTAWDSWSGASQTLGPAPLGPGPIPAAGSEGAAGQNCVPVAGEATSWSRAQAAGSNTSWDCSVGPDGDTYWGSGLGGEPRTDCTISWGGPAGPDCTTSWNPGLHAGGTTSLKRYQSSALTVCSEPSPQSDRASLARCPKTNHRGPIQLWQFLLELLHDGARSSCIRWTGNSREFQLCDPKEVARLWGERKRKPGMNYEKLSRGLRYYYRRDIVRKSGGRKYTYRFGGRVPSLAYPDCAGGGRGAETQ
In short, it runs like this:
as §1

In a further test the target is T8, ELF3 (Homo sapiens, UniProt P78545 1-371).
T8 sequence: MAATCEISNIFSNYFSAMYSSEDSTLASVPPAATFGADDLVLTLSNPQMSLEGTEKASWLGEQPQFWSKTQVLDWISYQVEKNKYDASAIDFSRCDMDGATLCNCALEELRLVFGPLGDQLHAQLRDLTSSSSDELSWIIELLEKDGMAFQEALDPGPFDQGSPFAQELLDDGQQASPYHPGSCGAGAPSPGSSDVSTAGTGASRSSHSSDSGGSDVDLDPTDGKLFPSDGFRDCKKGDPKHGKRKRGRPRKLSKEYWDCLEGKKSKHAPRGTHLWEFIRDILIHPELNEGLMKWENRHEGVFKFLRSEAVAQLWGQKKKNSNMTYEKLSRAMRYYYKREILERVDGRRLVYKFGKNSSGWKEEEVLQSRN
In short, it runs like this: as §1

In a further test the target is ETV1 (Homo sapiens, UniProt P50549 1-477). In short, it runs like this: as §1
The next test addresses T9, GABPA (Homo sapiens, UniProt Q06546 1-454).
T9 sequence: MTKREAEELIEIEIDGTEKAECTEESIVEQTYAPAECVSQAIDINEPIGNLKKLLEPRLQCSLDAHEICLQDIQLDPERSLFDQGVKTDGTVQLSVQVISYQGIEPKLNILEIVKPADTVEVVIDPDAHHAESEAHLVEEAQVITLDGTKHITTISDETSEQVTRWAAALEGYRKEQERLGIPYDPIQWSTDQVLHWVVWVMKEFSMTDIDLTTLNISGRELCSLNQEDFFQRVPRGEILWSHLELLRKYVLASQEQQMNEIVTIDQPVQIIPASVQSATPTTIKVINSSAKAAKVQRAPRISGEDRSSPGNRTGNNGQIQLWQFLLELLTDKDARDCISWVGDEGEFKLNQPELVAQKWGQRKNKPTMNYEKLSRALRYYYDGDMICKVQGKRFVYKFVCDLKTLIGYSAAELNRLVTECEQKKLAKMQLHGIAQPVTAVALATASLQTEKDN
In short, it runs like this:
as §1

A further test has as its target T10, ERG (Homo sapiens, UniProt P11308 1-479).
T10 sequence: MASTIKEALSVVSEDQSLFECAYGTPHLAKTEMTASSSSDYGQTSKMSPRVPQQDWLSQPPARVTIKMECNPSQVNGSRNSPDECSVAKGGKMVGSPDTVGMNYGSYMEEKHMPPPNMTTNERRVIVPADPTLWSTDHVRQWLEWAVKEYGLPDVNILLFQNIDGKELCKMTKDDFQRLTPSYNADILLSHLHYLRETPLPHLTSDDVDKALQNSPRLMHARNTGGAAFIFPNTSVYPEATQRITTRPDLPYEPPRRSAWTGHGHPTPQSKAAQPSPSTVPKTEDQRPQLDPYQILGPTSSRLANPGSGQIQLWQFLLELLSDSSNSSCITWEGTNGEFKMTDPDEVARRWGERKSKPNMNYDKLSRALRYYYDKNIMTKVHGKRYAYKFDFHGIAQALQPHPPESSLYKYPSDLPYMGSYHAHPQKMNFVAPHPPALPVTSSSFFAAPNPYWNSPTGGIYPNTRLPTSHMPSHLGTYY
The method in brief: as §1

In a further test the target is SPI1 (Homo sapiens, UniProt P17947 1-270). The method in brief: as §1
The next test addresses T11, ELK3 (Homo sapiens, UniProt P41970 1-407).
T11 sequence: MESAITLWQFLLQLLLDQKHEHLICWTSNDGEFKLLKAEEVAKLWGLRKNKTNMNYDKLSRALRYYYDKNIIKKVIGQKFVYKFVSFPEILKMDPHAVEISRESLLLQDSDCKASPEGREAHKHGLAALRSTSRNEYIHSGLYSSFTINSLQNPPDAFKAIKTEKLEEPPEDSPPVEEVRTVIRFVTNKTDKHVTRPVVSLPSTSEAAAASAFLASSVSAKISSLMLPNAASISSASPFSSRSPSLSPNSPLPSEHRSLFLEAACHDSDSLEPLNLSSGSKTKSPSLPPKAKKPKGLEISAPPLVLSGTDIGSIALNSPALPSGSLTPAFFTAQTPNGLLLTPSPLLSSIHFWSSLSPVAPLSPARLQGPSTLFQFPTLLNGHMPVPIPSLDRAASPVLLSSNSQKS
In short, it runs like this: as §1

Chain of ETV5 (P41161 whole entry): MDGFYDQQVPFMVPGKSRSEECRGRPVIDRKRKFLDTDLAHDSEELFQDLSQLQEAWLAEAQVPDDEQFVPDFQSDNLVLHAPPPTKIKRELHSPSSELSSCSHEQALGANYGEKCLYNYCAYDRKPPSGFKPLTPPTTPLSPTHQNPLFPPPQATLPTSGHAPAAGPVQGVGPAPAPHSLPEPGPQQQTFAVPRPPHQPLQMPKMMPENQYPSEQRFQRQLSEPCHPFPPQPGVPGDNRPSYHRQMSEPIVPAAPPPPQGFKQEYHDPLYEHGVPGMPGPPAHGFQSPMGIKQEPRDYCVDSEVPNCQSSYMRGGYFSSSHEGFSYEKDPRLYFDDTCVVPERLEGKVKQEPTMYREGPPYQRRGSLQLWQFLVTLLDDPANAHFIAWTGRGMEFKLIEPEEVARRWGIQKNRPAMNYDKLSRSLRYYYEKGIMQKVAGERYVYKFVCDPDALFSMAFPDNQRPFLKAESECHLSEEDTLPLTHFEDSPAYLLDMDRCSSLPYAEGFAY
Chain of ELF1 (P32519 whole entry): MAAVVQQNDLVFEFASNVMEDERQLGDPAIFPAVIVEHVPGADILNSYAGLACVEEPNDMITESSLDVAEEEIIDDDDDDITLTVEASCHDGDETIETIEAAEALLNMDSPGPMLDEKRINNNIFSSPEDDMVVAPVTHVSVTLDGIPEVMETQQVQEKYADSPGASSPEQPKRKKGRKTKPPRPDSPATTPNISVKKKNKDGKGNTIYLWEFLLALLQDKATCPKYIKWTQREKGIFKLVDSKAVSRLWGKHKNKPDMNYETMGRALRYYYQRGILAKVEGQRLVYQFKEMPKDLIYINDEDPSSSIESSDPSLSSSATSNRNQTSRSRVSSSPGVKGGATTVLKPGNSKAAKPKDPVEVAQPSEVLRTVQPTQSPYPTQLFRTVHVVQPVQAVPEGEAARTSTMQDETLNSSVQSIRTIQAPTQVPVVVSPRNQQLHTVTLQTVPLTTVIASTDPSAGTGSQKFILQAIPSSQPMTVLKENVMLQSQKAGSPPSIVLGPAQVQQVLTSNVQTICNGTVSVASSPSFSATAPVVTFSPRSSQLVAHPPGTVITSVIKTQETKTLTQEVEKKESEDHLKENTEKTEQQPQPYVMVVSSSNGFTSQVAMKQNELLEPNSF
Chain of ELF4 (Q99607 whole entry): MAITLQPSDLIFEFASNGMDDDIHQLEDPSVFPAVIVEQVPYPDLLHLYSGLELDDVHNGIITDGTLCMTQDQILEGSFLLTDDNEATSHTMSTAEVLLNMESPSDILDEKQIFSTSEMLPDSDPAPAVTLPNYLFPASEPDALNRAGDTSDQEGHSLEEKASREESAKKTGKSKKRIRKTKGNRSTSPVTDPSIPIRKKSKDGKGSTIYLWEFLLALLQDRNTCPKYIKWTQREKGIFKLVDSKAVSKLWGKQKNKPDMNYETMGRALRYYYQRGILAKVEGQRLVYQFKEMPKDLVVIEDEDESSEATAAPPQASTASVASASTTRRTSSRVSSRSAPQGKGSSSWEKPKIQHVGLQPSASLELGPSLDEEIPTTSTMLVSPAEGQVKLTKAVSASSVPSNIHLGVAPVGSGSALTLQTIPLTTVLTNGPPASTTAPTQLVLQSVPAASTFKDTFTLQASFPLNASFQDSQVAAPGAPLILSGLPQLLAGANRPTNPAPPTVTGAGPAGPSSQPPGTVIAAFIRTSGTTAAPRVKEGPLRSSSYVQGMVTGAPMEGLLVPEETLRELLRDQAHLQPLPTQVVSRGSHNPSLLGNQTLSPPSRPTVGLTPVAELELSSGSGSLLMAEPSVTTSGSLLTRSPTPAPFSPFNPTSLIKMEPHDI
Chain of SPIB (Q01892 whole entry): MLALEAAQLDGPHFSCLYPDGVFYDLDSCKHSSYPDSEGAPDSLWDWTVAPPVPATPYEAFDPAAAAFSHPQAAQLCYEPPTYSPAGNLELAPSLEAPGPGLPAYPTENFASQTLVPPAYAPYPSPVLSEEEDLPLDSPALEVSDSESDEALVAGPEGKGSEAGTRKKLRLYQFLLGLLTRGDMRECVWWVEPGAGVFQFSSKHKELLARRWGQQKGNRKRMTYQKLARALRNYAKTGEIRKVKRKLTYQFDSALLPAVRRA
Chain of ETV1 (P50549 whole entry): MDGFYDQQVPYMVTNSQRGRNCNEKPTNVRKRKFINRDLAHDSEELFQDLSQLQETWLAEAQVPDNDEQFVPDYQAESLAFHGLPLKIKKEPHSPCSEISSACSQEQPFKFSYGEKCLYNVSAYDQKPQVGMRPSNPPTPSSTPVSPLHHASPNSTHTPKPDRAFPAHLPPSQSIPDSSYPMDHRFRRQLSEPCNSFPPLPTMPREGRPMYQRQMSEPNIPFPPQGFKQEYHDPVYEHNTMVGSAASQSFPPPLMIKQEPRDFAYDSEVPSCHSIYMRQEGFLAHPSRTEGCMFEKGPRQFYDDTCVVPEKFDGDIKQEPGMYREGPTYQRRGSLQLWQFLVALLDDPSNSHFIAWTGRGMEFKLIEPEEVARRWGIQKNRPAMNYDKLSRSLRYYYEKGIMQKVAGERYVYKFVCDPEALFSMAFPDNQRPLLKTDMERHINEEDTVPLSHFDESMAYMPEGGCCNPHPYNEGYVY

Turning to TGCTGT, the binding signal in the test with FLI1 was 1.03 fold enrichment (6-mer frequency, TF over GST control); with ELK1, 1 fold enrichment (6-mer frequency, TF over GST control); with ELF1 it was 1.09 fold enrichment (6-mer frequency, TF over GST control); with EHF it was 1.13 fold enrichment (6-mer frequency, TF over GST control); with SPIB, 1 fold enrichment (6-mer frequency, TF over GST control); with FEV it was 1.01 fold enrichment (6-mer frequency, TF over GST control). In addition, the binding signal with ETV5 is 1.06 fold enrichment (6-mer frequency, TF over GST control); with SPIC, 1.18 fold enrichment (6-mer frequency, TF over GST control); with ELF4 it was 1.06 fold enrichment (6-mer frequency, TF over GST control); with ELK4, 1.19 fold enrichment (6-mer frequency, TF over GST control); with ETV2, 1.15 fold enrichment (6-mer frequency, TF over GST control); in the test with ELF3 it was 1.12 fold enrichment (6-mer frequency, TF over GST control). Moreover, the binding signal in the test with ETV1 was 1.17 fold enrichment (6-mer frequency, TF over GST control).
Take ACCCAA: the binding signal was 1.12 fold enrichment (6-mer frequency, TF over GST control) in the test with FLI1; 1.15 fold enrichment (6-mer frequency, TF over GST control) in the test with ELK1; 1.18 fold enrichment (6-mer frequency, TF over GST control) with GABPA; 1.03 fold enrichment (6-mer frequency, TF over GST control) with ERG; 1.16 fold enrichment (6-mer frequency, TF over GST control) in the test with ELF1; 1.12 fold enrichment (6-mer frequency, TF over GST control) in the test with SPI1. Further, the binding signal was 1.08 fold enrichment (6-mer frequency, TF over GST control) with SPIB; 1.03 fold enrichment (6-mer frequency, TF over GST control) in the test with ELK3; 1.05 fold enrichment (6-mer frequency, TF over GST control) with FEV; 1.08 fold enrichment (6-mer frequency, TF over GST control) in the test with ETV5; 1.2 fold enrichment (6-mer frequency, TF over GST control) in the test with SPIC; 1.18 fold enrichment (6-mer frequency, TF over GST control) with ELF4. The binding signal is 1.08 fold enrichment (6-mer frequency, TF over GST control) with ELK4; 1.13 fold enrichment (6-mer frequency, TF over GST control) in the test with ETV2; 1.26 fold enrichment (6-mer frequency, TF over GST control) with ELF3.
